Results from PubChem BioAssay (EPA / NIEHS).
Results filed as inconclusive are left out. The source made the active and inactive calls. How the source made its calls, unless noted: active means hit-call score of the fitted dose curve at least 0.9, where 1 is the maximum; inconclusive means response in the unintended direction; inactive means score below 0.9.

How the values were obtained:
[1] = target: Retinoic acid receptor alpha (Homo sapiens) (UniProt P10276); experiment: ATG_DR5_RAR_CIS: Attagene CIS-FACTORIAL HepG2 Assay for human Retinoic Acid Receptor Alpha (RARE), DR5 submotif (AID 2282934; active means hit-call score of the fitted dose curve at least 0.9, where 1 is the maximum; inactive means score below 0.9); conditions: HepG2 Attagene cis-factorial RARE DR5 reporter, mRNA; actives raise or lower the signal
Procedure, shortened: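 HepG2, transient cis-reporter transfection, 24 h exposure. mRNA readout: RT-PCR, FAM label, HpaI cut, capillary electrophoresis. DMSO baseline, gain/loss fitting.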

[2] = ATG_M_19_CIS: Attagene CIS-FACTORIAL HepG2 Assay for M19 Transcription Factor (Internal Marker) (AID 2282939; active means hit-call score of the fitted dose curve at least 0.9, where 1 is the maximum; inactive means score below 0.9); conditions: HepG2 Attagene CIS-FACTORIAL M19 internal marker reporter; actives raise or lower the signal
Procedure, shortened: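 HepG2 cells transiently transfected with cis-regulated multiplexed reporter units, dosed 24 h. Reporter mRNA quantified by RT-PCR and capillary electrophoresis; internal background marker fitted bidirectionally versus DMSO.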

[3] = target: Hepatocyte nuclear factor 3-beta (Homo sapiens) (UniProt Q9Y261); experiment: ATG_FoxA2_CIS: Attagene CIS-FACTORIAL HepG2 Assay for human Forkhead box A2 (FOXA2) (AID 2282942; active means hit-call score of the fitted dose curve at least 0.9, where 1 is the maximum; inactive means score below 0.9); conditions: HepG2 cis-reporter transcription factor activity, 24 h; actives raise or lower the signal
Procedure, shortened: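 Cells: HepG2, transient multiplex reporter transfection. Exposure 24 h. Detection: reporter-specific RT-PCR, fluorescent labelling, restriction digest, capillary electrophoresis. Analysis: bidirectional curve fit, DMSO as negative control.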

[4] = ATG_M_32_CIS: Attagene CIS-FACTORIAL HepG2 Assay for M32 Transcription Factor (Internal Marker) (AID 2282949; active means hit-call score of the fitted dose curve at least 0.9, where 1 is the maximum; inactive means score below 0.9;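 further: background control marker of the multiplexed CIS panel rather than a real target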); conditions: HepG2 Attagene cis-factorial M32 reporter, mRNA; actives raise or lower the signal
Procedure, shortened: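 HepG2 cells transiently transfected with multiplexed cis-regulated reporter units, dosed 24 h. Reporter mRNA quantified by RT-PCR, 6-FAM labelling, HpaI digestion and capillary electrophoresis; bidirectional fit vs DMSO.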

[5] = ATG_Sox_CIS: Attagene CIS-FACTORIAL HepG2 Assay for human SRY-box transcription factor (SOX) (AID 2282960; active means hit-call score of the fitted dose curve at least 0.9, where 1 is the maximum; inactive means score below 0.9); conditions: HepG2 Attagene cis-factorial SOX reporter, mRNA; actives raise or lower the signal
Procedure, shortened: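 Cells were transfected with reporter constructs under cis-regulatory promoters, then exposed to chemicals for 24 h. Reporter transcripts were quantified by fluorescence after RT-PCR and capillary electrophoresis; activity was fitted in both directions against DMSO.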

[6] = target: Hepatocyte nuclear factor 4-alpha (Homo sapiens) (UniProt P41235); experiment: ATG_HNF4a_TRANS: Attagene TRANS-FACTORIAL HepG2 Assay for human Hepatocyte Nuclear Factor 4 alpha (HNF4a) (AID 2282982); conditions: HepG2 HNF4a transactivation reporter, mRNA readout
Procedure, shortened: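 Readout is fluorescent reporter-transcript fragments resolved by capillary electrophoresis after RT-PCR from HepG2 cells dosed for 24 h. Cells carried transfected GAL4-UAS reporter constructs measuring exogenous NR-GAL4 chimera activity; DMSO served as baseline.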

[7] = target: human Peroxisome Proliferator-activated Receptor alpha (PPARa), PPARA (gene 5465) (UniProt Q07869); experiment: ATG_PPARa_TRANS: Attagene TRANS-FACTORIAL HepG2 Assay for human Peroxisome Proliferator-activated Receptor alpha (PPARa) (AID 2283001);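 on AC50: potency for gain of reporter signal over DMSO so agonist or activator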
Procedure, shortened: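 Read-out is fluorescence of reporter cDNA fragments resolved by capillary electrophoresis after RT-PCR. Human HepG2 liver cells carried transfected PPARa-Gal4 chimera and GAL4-UAS reporter units, treated 24 h; activity scored as increase over DMSO.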

[8] = target: Retinoic acid receptor RXR-alpha (Homo sapiens) (UniProt P19793); experiment: ATG_RXRa_TRANS: Attagene TRANS-FACTORIAL HepG2 Assay for human Retinoid X Receptor alpha (RXRa) (AID 2283012)
Procedure, shortened: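 HepG2 cells transiently transfected with GAL4-UAS reporter units and chimeric RXRa-Gal4 protein, treated 24 h. Reporter mRNA measured by RT-PCR, fluorescent labelling, HpaI digestion and capillary electrophoresis. Induction fitted against DMSO.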

[9] = TOX21_p53_BLA_p2_viability: Viability Assessment in the Tox21 HCT-116 p53 Agonism Beta-lactamase Assay, Phase 2 (AID 2283591);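 further: compound exposure lasted 16 h at 37 °C; actives lower the ATP signal meaning cytotoxicity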
Procedure, shortened: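 Cytotoxicity readout: CellTiter-Glo ATP luminescence, 30 min at room temperature, after the beta-lactamase read. Cells were HCT116 exposed 16 h at 37C to compounds pin-transferred at 217-fold dilution from DMSO stocks.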

[10] = target: Cellular tumor antigen p53 (Homo sapiens) (UniProt P04637); experiment: TOX21_p53_BLA_p2_ratio: Tox21 HCT-116 p53 Agonism Beta-lactamase Assay, Ratio, Phase 2 (AID 2283592)
Procedure, shortened: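 In this cell-based reporter format, HCT116 cells were dosed with chemicals delivered from DMSO by 217-fold dilution and incubated 16 h at 37C. Emission at 460 and 530 nm after 2 h CCF4-AM loading provided the ratio, fitted upward versus DMSO.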

[11] = TOX21_p53_BLA_p3_viability: Viability Assessment in the Tox21 HCT-116 p53 Agonism Beta-lactamase Assay, Phase 3 (AID 2283593);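 further: cells exposed to compound for 16 h before reading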
Procedure, shortened: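 Cellular ATP was quantified by CellTiter-Glo luminescence, read after 30 min at room temperature. Beforehand, HCT116 cells (4000/well) received compound 5 h post-seeding, 217-fold diluted from DMSO, then incubated 16 h at 37C.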

[12] = target: Cellular tumor antigen p53 (Homo sapiens) (UniProt P04637); experiment: TOX21_p53_BLA_p3_ratio: Tox21 HCT-116 p53 Agonism Beta-lactamase Assay, Ratio, Phase 3 (AID 2283596)
Procedure, shortened: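 HCT116 p53-bla cells (4000/well) given compound in DMSO (217-fold dilution) after 5 h, incubated 16 h at 37C. CCF4-AM substrate 2 h at room temperature; 460/530 nm emission ratio, gain fitted against DMSO.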

[13] = target: Cellular tumor antigen p53 (Homo sapiens) (UniProt P04637); experiment: TOX21_p53_BLA_p5_ratio: Tox21 HCT-116 p53 Agonism Beta-lactamase Assay, Ratio, Phase 5 (AID 2283599)
Procedure, shortened: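 Beta-lactamase reporter ratio (blue 460 nm over green 530 nm, 405 nm excitation) after 2 h CCF4-AM loading, in HCT-116 cells exposed 16 h at 37 C to compounds pinned at 217-fold dilution. Increases relative to DMSO baseline scored.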

[14] = TOX21_p53_BLA_p5_viability: Viability Assessment in the Tox21 HCT-116 p53 Agonism Beta-lactamase Assay, Phase 5 (AID 2283600)
Procedure, shortened: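 Compounds, pinned from DMSO at 217-fold dilution, were left on the cells for 16 h. The viability endpoint was ATP content measured by CellTiter-Glo luminescence, where falling signal reflects cytotoxicity.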

[15] = target: Cellular tumor antigen p53 (Homo sapiens) (UniProt P04637); experiment: TOX21_p53_BLA_p4_ratio: Tox21 HCT-116 p53 Agonism Beta-lactamase Assay, Ratio, Phase 4 (AID 2283601)
Procedure, shortened: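 Signal is the blue/green (460nm/530nm) ratio of cleaved versus uncleaved CCF4-AM substrate, read after 2 h substrate loading. Cells were HCT116 carrying the p53-responsive beta-lactamase reporter, dosed 16 h at 37C, 5% CO2; CellTiter-Glo measured in parallel.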

[16] = ATG_PBREM_CIS: Attagene CIS-FACTORIAL HepG2 Assay for human Phenobarbital-responsive Enhancer Module (PBREM) (AID 2282955; active means hit-call score of the fitted dose curve at least 0.9, where 1 is the maximum; inactive means score below 0.9); conditions: HepG2 PBREM cis-reporter, Attagene multiplexed transcription; actives raise or lower the signal
Procedure, shortened: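 HepG2, transient MRTU transfection, 24 h dosing; RNA → oligo(dT) RT → PCR → 6-FAM extension → HpaI → CE. Bidirectional fit vs DMSO.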

[17] = ATG_PXRE_CIS: Attagene CIS-FACTORIAL HepG2 Assay for human Pregnane X Receptor Element (PXRE) (AID 2282957; active means hit-call score of the fitted dose curve at least 0.9, where 1 is the maximum; inactive means score below 0.9); conditions: HepG2 Attagene CIS-FACTORIAL PXRE reporter, mRNA; actives raise or lower the signal
Procedure, shortened: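 Cis-element reporter mRNA in human hepatoma HepG2 cells is measured 24 h post-dosing by RT-PCR, primer-extension labeling and capillary electrophoresis; gain or loss of signal is fitted relative to DMSO.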

[18] = ATG_RORE_CIS: Attagene CIS-FACTORIAL HepG2 Assay for human RAR-related Orphan Receptor Element (RORE) (AID 2282959; active means hit-call score of the fitted dose curve at least 0.9, where 1 is the maximum; inactive means score below 0.9); conditions: HepG2 Attagene cis-factorial RORE reporter, mRNA; actives raise or lower the signal
Procedure, shortened: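 Multiplexed reporter assay measuring mRNA induction from a cis promoter element in transiently transfected HepG2 cells after 24 h treatment. Detection via RT-PCR and capillary electrophoresis fluorescence; DMSO serves as baseline.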

[19] = ATG_M_32_TRANS: Attagene TRANS-FACTORIAL HepG2 Assay for M32 Transcription Factor (Internal Marker) (AID 2282984); conditions: HepG2 Attagene TRANS M32 internal marker reporter;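 further: transcript level of a background control reporter unit measured by RT-PCR and capillary electrophoresis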
Procedure, shortened: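 Measures reporter mRNA induction in human HepG2 liver cells after 24 h chemical treatment. Transcripts from transiently transfected GAL4-UAS reporter units are amplified, fluorescently labelled and sized by capillary electrophoresis; gain of signal relative to DMSO.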

[20] = target: human Retinoid X Receptor beta (RXRb), RXRB (gene 6257) (UniProt P28702); experiment: ATG_RXRb_TRANS: Attagene TRANS-FACTORIAL HepG2 Assay for human Retinoid X Receptor beta (RXRb) (AID 2283013)
Procedure, shortened: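 HepG2 cells were transiently transfected with multiplexed GAL4-UAS reporters and a chimeric RXRb-Gal4 construct, then exposed for 24 h. Reporter mRNA was quantified by RT-PCR, FAM labeling, HpaI digestion and capillary electrophoresis; gain of signal was scored against DMSO.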

Sequence of Hepatocyte nuclear factor 3-beta (Homo sapiens) (Q9Y261 whole entry, looked up): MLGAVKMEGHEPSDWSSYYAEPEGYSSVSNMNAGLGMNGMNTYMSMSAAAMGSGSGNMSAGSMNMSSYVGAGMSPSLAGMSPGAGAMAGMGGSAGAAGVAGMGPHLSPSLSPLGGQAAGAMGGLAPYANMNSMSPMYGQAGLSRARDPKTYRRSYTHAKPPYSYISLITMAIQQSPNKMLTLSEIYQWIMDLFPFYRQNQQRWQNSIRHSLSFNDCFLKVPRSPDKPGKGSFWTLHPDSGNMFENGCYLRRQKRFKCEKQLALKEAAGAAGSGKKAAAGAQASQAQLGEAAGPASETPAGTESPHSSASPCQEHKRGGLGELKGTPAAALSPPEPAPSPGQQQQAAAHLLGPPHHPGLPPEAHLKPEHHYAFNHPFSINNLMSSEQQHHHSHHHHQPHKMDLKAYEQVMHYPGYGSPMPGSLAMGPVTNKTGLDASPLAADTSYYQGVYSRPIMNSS
Sequence of Retinoic acid receptor alpha (Homo sapiens) (P10276 whole entry, looked up): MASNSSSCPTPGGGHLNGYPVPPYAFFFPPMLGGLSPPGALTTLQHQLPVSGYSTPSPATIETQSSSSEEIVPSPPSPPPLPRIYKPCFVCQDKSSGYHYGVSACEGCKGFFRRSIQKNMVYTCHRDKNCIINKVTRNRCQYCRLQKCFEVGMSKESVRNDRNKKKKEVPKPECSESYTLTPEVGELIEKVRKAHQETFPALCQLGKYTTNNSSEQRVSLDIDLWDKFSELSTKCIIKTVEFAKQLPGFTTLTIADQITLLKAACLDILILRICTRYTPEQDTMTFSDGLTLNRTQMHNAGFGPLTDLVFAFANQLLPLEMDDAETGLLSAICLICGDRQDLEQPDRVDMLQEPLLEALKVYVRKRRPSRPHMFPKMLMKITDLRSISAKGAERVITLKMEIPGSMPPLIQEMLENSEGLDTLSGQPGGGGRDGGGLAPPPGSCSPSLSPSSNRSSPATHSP
Sequence of Cellular tumor antigen p53 (Homo sapiens) (P04637 whole entry, looked up): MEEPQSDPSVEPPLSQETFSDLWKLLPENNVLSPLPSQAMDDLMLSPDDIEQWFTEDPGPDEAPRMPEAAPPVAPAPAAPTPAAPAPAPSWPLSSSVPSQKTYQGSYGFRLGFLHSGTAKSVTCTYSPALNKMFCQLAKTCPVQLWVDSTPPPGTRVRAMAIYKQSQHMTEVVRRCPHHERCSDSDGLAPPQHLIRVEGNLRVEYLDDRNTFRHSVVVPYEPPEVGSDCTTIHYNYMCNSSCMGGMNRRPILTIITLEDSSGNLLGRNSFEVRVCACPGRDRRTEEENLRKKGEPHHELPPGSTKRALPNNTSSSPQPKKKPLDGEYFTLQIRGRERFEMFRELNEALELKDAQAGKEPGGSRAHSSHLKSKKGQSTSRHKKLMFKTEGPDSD
Sequence of human Peroxisome Proliferator-activated Receptor alpha (PPARa), PPARA (gene 5465) (Q07869 whole entry, looked up, the tested form may be a part): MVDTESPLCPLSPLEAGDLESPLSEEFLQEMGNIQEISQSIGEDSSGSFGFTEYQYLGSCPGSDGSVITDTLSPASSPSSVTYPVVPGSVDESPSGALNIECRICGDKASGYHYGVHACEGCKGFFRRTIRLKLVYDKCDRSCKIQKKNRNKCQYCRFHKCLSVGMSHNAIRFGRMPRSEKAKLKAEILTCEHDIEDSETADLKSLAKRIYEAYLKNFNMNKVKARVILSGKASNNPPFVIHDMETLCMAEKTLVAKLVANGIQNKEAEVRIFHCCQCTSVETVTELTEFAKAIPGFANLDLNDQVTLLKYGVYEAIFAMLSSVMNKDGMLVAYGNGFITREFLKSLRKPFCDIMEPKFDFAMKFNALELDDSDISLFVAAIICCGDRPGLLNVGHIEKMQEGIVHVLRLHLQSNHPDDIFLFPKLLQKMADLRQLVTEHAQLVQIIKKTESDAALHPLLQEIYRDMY
Sequence of Hepatocyte nuclear factor 4-alpha (Homo sapiens) (P41235 whole entry, looked up, the tested form may be a part): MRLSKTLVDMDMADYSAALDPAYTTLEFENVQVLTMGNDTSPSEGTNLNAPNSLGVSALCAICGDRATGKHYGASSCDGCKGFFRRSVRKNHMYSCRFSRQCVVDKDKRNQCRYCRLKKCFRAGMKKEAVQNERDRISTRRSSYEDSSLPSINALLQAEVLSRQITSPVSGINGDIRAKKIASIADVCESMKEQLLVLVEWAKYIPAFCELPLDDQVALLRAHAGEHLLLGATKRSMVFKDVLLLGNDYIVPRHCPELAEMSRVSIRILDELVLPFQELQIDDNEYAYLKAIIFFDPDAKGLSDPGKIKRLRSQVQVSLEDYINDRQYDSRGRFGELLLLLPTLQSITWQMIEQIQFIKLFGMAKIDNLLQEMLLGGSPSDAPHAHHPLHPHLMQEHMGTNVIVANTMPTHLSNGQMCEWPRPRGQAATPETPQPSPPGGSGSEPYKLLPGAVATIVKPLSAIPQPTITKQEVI
Sequence of Retinoic acid receptor RXR-alpha (Homo sapiens) (P19793 whole entry, looked up, the tested form may be a part): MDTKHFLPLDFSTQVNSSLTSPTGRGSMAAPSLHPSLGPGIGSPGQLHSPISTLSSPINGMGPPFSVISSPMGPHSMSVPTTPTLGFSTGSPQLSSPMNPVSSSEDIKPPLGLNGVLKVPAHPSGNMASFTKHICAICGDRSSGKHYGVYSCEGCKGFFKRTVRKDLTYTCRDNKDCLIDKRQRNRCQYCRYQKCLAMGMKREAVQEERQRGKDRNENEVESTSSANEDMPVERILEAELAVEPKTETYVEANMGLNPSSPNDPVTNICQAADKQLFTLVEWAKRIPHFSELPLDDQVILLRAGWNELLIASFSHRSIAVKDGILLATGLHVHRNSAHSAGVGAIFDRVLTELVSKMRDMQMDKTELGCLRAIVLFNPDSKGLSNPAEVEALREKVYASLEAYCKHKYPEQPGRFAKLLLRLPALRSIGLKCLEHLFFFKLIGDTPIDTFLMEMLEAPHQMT
Sequence of human Retinoid X Receptor beta (RXRb), RXRB (gene 6257) (P28702 whole entry, looked up, the tested form may be a part): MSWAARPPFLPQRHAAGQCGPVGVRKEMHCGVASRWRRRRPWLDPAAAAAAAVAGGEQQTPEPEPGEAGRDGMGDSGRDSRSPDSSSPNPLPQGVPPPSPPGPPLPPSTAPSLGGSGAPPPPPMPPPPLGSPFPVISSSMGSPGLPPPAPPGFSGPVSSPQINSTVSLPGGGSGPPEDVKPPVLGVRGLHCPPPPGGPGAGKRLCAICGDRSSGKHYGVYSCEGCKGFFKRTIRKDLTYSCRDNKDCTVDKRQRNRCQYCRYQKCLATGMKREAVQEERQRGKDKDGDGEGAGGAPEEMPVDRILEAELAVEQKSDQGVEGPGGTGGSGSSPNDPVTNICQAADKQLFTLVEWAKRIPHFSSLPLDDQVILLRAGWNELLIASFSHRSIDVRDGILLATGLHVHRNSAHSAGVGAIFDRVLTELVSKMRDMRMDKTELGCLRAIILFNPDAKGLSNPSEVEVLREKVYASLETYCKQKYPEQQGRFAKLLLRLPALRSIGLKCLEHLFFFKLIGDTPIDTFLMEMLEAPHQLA

CCOC(=O)CC(=O)OCC
outcome [1]: inactive | outcome [2]: inactive | outcome [3]: inactive | outcome [4]: inactive | outcome [5]: inactive | outcome [6]: inactive | outcome [7]: inactive | outcome [8]: inactive | outcome [9]: inactive | outcome [10]: inactive | outcome [11]: inactive | outcome [12]: inactive | outcome [13]: inactive | outcome [14]: inactive | outcome [15]: inactive

O=C(c1ccccc1)c1ccccc1O
outcome [1]: inactive | outcome [2]: inactive | outcome [4]: inactive | outcome [16]: inactive | AC50 [17]: 26.7 µM (active) | outcome [18]: inactive | outcome [5]: inactive | outcome [19]: inactive | outcome [7]: inactive | outcome [8]: inactive | AC50 [20]: 75.9 µM (active)

CCCCCCC1CCC(=O)O1 (centres undefined)
outcome [1]: inactive | outcome [2]: inactive | outcome [3]: inactive | outcome [4]: inactive | outcome [16]: inactive | outcome [17]: inactive | outcome [18]: inactive | outcome [6]: inactive | outcome [19]: inactive | outcome [7]: inactive | outcome [8]: inactive | outcome [20]: inactive | outcome [9]: inactive | outcome [10]: inactive | outcome [12]: inactive | outcome [13]: inactive

COC(OC)C(C)c1ccccc1 (centres undefined)
outcome [1]: inactive | outcome [2]: inactive | outcome [3]: inactive | AC50 [17]: 27.2 µM (active) | outcome [18]: inactive | outcome [5]: inactive | outcome [6]: inactive | outcome [19]: inactive | outcome [8]: inactive | outcome [20]: inactive | outcome [9]: inactive | outcome [10]: inactive | outcome [12]: inactive | outcome [13]: inactive | outcome [14]: inactive | outcome [15]: inactive

c1ccc(CNc2ncnc3nc[nH]c23)cc1
outcome [1]: inactive | outcome [2]: inactive | outcome [3]: inactive | outcome [16]: inactive | outcome [17]: inactive | outcome [18]: inactive | outcome [6]: inactive | outcome [7]: inactive | outcome [8]: inactive | outcome [9]: inactive | outcome [11]: inactive | outcome [14]: inactive

Sc1nc2ccccc2s1
outcome [1]: inactive | outcome [2]: inactive | outcome [3]: inactive | outcome [16]: inactive | AC50 [17]: 80.6 µM (active) | AC50 [18]: 19.3 µM (active) | outcome [5]: inactive | outcome [19]: inactive | outcome [7]: inactive | outcome [8]: inactive | outcome [20]: inactive | outcome [10]: inactive | AC50 [11]: 0.000124 µM (active) | outcome [12]: inactive | outcome [13]: inactive | AC50 [14]: 0.000128 µM (active) | outcome [15]: inactive

CCCCCCC(O)CCCCCCCCCCC(=O)OC (centres undefined)
outcome [1]: inactive | outcome [2]: inactive | outcome [16]: inactive | AC50 [17]: 27.5 µM (active) | outcome [5]: inactive | outcome [6]: inactive | outcome [19]: inactive | AC50 [7]: 7.36 µM (active) | outcome [8]: inactive | AC50 [20]: 53.5 µM (active) | outcome [9]: inactive | outcome [10]: inactive | outcome [11]: inactive | outcome [13]: inactive | outcome [14]: inactive | outcome [15]: inactive

O=C1CCCCCCCCCCCCCC1
outcome [1]: inactive | outcome [3]: inactive | outcome [4]: inactive | outcome [16]: inactive | AC50 [17]: 9.14 µM (active) | outcome [19]: inactive | AC50 [8]: 26.5 µM (active) | AC50 [20]: 13 µM (active) | outcome [10]: inactive | outcome [11]: inactive | outcome [12]: inactive | outcome [13]: inactive

O=[N+]([O-])c1ccccc1C(F)(F)F
outcome [1]: inactive | outcome [2]: inactive | outcome [3]: inactive | outcome [16]: inactive | outcome [17]: inactive | outcome [18]: inactive | outcome [6]: inactive | outcome [7]: inactive | outcome [10]: inactive | outcome [11]: inactive | outcome [12]: inactive | outcome [13]: inactive | outcome [14]: inactive | outcome [15]: inactive
